This is part of a sample that, as a whole, favours compounds with a hit. Of some 83,000 tested, about 20% had one in any assay.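 Results are percent growth after 48 hours of single-concentration exposure. 100 means growth as in untreated cells, lower positive values show inhibition; negative values down to -100 show cell death.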 A number with no mark means an inactive call. The source made the active and inactive calls. How the source made its calls: active means growth percent below 10; inactive means the rest.

This note sets out measurements from PubChem BioAssay (NCI).

Among the test systems are MOLT-4 leukemia; SR leukemia; RPMI-8226 leukemia; OVCAR-8 ovarian; OVCAR-5 ovarian; OVCAR-4 ovarian; SK-OV-3 ovarian; IGROV1 ovarian; OVCAR-3 ovarian; HS 578T breast; NCI/ADR-RES ovarian; T-47D breast; BT-549 breast; MDA-MB-435 melanoma; SW-620 colon; MCF7 breast; HCT-116 colon; HCC-2998 colon; KM12 colon.
Assay in all cases: NCI-60 one-dose screen, 48 h (100 = growth as untreated, 0 = no growth, -100 = all killed)
Holding throughout (conditions): 10 µM unless noted

For the compound `O=C([O][Hg][c]1ccccc1)c1ccccc1`, the growth was -27.5% (active) in the test on MOLT-4 leukemia; -7.13% (active) in the test with SR leukemia; -36.7% (active) in the test on RPMI-8226 leukemia; -29% (active) in the test with OVCAR-8 ovarian; -82.3% (active) in the test on OVCAR-5 ovarian; -1.64% (active) in the test on OVCAR-4 ovarian. Moreover, the growth in the test on SK-OV-3 ovarian is 64.9%; in the test on IGROV1 ovarian, -64% (active); with OVCAR-3 ovarian, -94.4% (active); in the test on HS 578T breast, 12.9%; in the test on NCI/ADR-RES ovarian, 37.9%; in the test with T-47D breast it was -37.8% (active). The growth in the test with BT-549 breast is -92.7% (active); in the test on MDA-MB-435 melanoma, -86.6% (active); in the test with SW-620 colon, -49.6% (active); in the test with MCF7 breast it was -57.7% (active); in the test on HCT-116 colon, -82.5% (active); in the test on HCC-2998 colon it was 51%. In the test on KM12 colon, the growth is 87.6%.
On to `CCOC(=O)[C@@H](C)C[C@H](Cc1ccccc1)NC(=O)c1nc([C@@H](C[C@H](C(C)C)N(C)C(=O)[C@@H](NC(=O)[C@H]2CCCCN2C)C(C)C)OC(C)=O)sc1CCOCc1ccccc1`, for which the growth was -2.06% (active) with MOLT-4 leukemia; -36.9% (active) with SR leukemia; -32% (active) with RPMI-8226 leukemia; -19.3% (active) in the test on OVCAR-8 ovarian; 6.59% (active) in the test on OVCAR-5 ovarian; 14.9% in the test with OVCAR-4 ovarian. In addition, the growth is -3.36% (active) in the test with SK-OV-3 ovarian; -4.01% (active) in the test with IGROV1 ovarian; -53% (active) in the test with OVCAR-3 ovarian; -27.9% (active) with HS 578T breast; 1.07% (active) in the test with NCI/ADR-RES ovarian; 24.7% in the test on T-47D breast. The growth in the test with BT-549 breast was -50.9% (active); in the test with MDA-MB-435 melanoma, -58.3% (active); with SW-620 colon it was 6.51% (active); with MCF7 breast it was 5.53% (active); in the test on HCT-116 colon it was -33.7% (active); in the test on HCC-2998 colon, -59.6% (active). The growth with KM12 colon was -39.8% (active).
For `CC(C)=CCc1c(O)c(C(=O)CC(C)C)c(O)c2c(-c3ccccc3)cc(=O)oc12`, the growth with MOLT-4 leukemia was 38.5%; in the test on SR leukemia it was 41.5%; in the test with RPMI-8226 leukemia, 8.71% (active); in the test on OVCAR-8 ovarian, 47.6%; in the test with OVCAR-5 ovarian it was 84.9%; in the test with OVCAR-4 ovarian it was 68.7%. Further, the growth with SK-OV-3 ovarian was 60.9%; with IGROV1 ovarian, 62.9%; in the test on OVCAR-3 ovarian it was 33.9%; with HS 578T breast, 47%; with NCI/ADR-RES ovarian, 35.6%; in the test on T-47D breast it was 33.4%. Besides, the growth is 30.4% in the test on BT-549 breast; 57.1% in the test with MDA-MB-435 melanoma; 48.5% in the test with SW-620 colon; 28.3% in the test on MCF7 breast; 36.8% in the test with HCT-116 colon; 42.4% in the test on HCC-2998 colon. Moreover, the growth in the test on KM12 colon is 41%.
As to `COc1ccc([As]=[As]c2ccc(OC)c(NCS(=O)(=O)O)c2)cc1NCS(=O)(=O)O` (configuration not stated), the growth in the test on MOLT-4 leukemia was -0.189% (active); in the test on SR leukemia, -1.51% (active); in the test with RPMI-8226 leukemia it was -13% (active); in the test with OVCAR-8 ovarian, 44%; in the test on OVCAR-5 ovarian, 63.8%; with OVCAR-4 ovarian it was 14.9%. The growth is 91.6% with SK-OV-3 ovarian; 5.53% (active) with IGROV1 ovarian; 9.01% (active) in the test with OVCAR-3 ovarian; 6.44% (active) with HS 578T breast; 73.7% in the test with NCI/ADR-RES ovarian; -41.9% (active) in the test with T-47D breast. For the same compound, the growth is -12.1% (active) in the test with BT-549 breast; 48.8% in the test with MDA-MB-435 melanoma; -1.05% (active) with SW-620 colon; -67.5% (active) with MCF7 breast; -60.2% (active) in the test on HCT-116 colon; 57.5% in the test on HCC-2998 colon. For the same compound, the growth with KM12 colon is 72.9%.
With `Cc1cc(N(CCCl)CCCl)ccc1C=Nc1ccccc1-c1ccccc1`, the growth with MOLT-4 leukemia was 41.9%; with SR leukemia it was 30.6%; with RPMI-8226 leukemia it was 86.7%; in the test on OVCAR-8 ovarian it was 74%; in the test with OVCAR-5 ovarian it was 43.1%; in the test on OVCAR-4 ovarian it was 99.5%. Further, the growth was 98.6% in the test with SK-OV-3 ovarian; 47.8% in the test on IGROV1 ovarian; 88.3% in the test with OVCAR-3 ovarian; 104% with HS 578T breast; 59.8% in the test with NCI/ADR-RES ovarian; 27.5% in the test on T-47D breast. The growth is 83.7% in the test with BT-549 breast; 93.5% with MDA-MB-435 melanoma; 67% in the test on SW-620 colon; 39.1% in the test with MCF7 breast; 75.8% in the test on HCT-116 colon; 96.9% in the test with HCC-2998 colon. Also, in the test on KM12 colon, the growth is 97.3%.
`CCCCN1CCCC[C@@H]1C(=O)N[C@H](C(=O)N(C)[C@H](CCc1nc(C(=O)N[C@@H](Cc2ccccc2)C[C@H](C)C(=O)OC)cs1)C(C)C)[C@@H](C)CC`: the growth is 34.7% in the test on MOLT-4 leukemia; 8% (active) in the test on SR leukemia; 28.6% in the test with RPMI-8226 leukemia; 80.9% with OVCAR-8 ovarian; 101% in the test on OVCAR-5 ovarian; 56.9% in the test with OVCAR-4 ovarian. In addition, the growth in the test on SK-OV-3 ovarian was 49.9%; in the test with IGROV1 ovarian, 48.9%; with OVCAR-3 ovarian, 13.8%; with HS 578T breast it was 76%; in the test on NCI/ADR-RES ovarian it was 65.7%; in the test with T-47D breast, 44.2%. The growth is 36.4% in the test on BT-549 breast; -30% (active) with MDA-MB-435 melanoma; 63.7% in the test with SW-620 colon; 18.5% in the test on MCF7 breast; 31.6% with HCT-116 colon; 61.7% with HCC-2998 colon. Besides, the growth in the test on KM12 colon is 28%.
As for `O=C([O][Hg][CH2]C1OCCOC1[CH2][Hg][O]C(=O)c1ccccc1)c1ccccc1` (configuration not stated), the growth with MOLT-4 leukemia is -8.85% (active); in the test on SR leukemia, 2.54% (active); with RPMI-8226 leukemia it was 12.3%; with OVCAR-8 ovarian, 90%; with OVCAR-5 ovarian, 112%; in the test with OVCAR-4 ovarian, -89.2% (active). For the same compound, the growth was 122% with SK-OV-3 ovarian; 46.3% with IGROV1 ovarian; -98.2% (active) in the test on OVCAR-3 ovarian; 113% in the test with HS 578T breast; 28.7% in the test on NCI/ADR-RES ovarian; -64.1% (active) in the test with T-47D breast. Further, the growth was 75.5% in the test on BT-549 breast; 93.6% with MDA-MB-435 melanoma; -82.4% (active) in the test with SW-620 colon; -31.7% (active) in the test on MCF7 breast; -95.2% (active) with HCT-116 colon; 108% in the test with HCC-2998 colon. In addition, the growth with KM12 colon is 107%.
Consider `CCCCCCC(=O)NC1=C(N2CC2)C(=O)C(NC(=O)CCCCCC)=C(N2CC2)C1=O`, for which the growth with MOLT-4 leukemia was 49%; in the test on SR leukemia it was 40.7%; in the test on RPMI-8226 leukemia, 56.1%; in the test on OVCAR-8 ovarian it was 32%; in the test with OVCAR-5 ovarian it was 93%; with OVCAR-4 ovarian it was 30.9%. The growth is 39.8% in the test with SK-OV-3 ovarian; 20.3% in the test with IGROV1 ovarian; -53.4% (active) in the test with OVCAR-3 ovarian; 88.2% in the test on HS 578T breast; 60.1% with NCI/ADR-RES ovarian; 11.4% with T-47D breast. Besides, the growth in the test on BT-549 breast is 28%; in the test on MDA-MB-435 melanoma, 13.4%; with SW-620 colon, 56.9%; in the test with MCF7 breast, 19.1%; in the test on HCT-116 colon, -14.1% (active); in the test with HCC-2998 colon, 53.9%. Moreover, the growth with KM12 colon was 48.8%.
